# Tests used:
# Experiment in all cases: pooled miR-30 sensor sort-seq; sequence = guide strand
# Conditions in all cases: shRNA
# MIER1 = target: MIER1
# MIS12 = target: MIS12
# MIOX = target: MIOX
# MIP = target: MIP
# MMADHC = target: MMADHC
# MOBKL1B = target: MOBKL1B
# MPG = target: MPG
# MRC1L1 = target: MRC1L1
# MRPL14 = target: MRPL14
# MRPL21 = target: MRPL21
# MRPL30 = target: MRPL30
# MRPS18C = target: MRPS18C
# MTDH = target: MTDH
# MTF2 = target: MTF2
# MTFP1 = target: MTFP1
# MTG1 = target: MTG1
# Note: reference of the scale not given here.
sequence,measurement,setting,value
TTCGTCTAGAAGACGATCCATG,sensor-assay potency score (higher = more potent),MIER1,-1.5
TAGTCGAACAGTACTACCATAA,sensor-assay potency score (higher = more potent),MIER1,-1.32
TAATTCTGCAAGAAGGGCCTGC,sensor-assay potency score (higher = more potent),MIS12,0.0971
TTAATCTTCTCAATGCTTCTTC,sensor-assay potency score (higher = more potent),MIER1,0.934
TGTGCTGTATCGAGGATCCTGG,sensor-assay potency score (higher = more potent),MIOX,-0.757
TTAATATTTCACCTGGTCCATT,sensor-assay potency score (higher = more potent),MIER1,-1.02
TTGGGGAAATCTACGTCCGGGT,sensor-assay potency score (higher = more potent),MIOX,-0.845
TTGTTAAACTTCATCACCTGGT,sensor-assay potency score (higher = more potent),MIOX,-0.0605
ATCATCAAAATCATGAACCAGC,sensor-assay potency score (higher = more potent),MIER1,-0.377
TTTATCTTCAGGAAGCAAGATG,sensor-assay potency score (higher = more potent),MIS12,-0.586
TTGAGTGCTAGGTTTCCTCGGA,sensor-assay potency score (higher = more potent),MIP,-0.0163
TCCATGACTGTCATTTTCTTGT,sensor-assay potency score (higher = more potent),MIOX,-1.1
TCAGAAATACTCTTGAGCCGGG,sensor-assay potency score (higher = more potent),MIP,0.442
TTCTTCTTTCCAAATCGTGTTT,sensor-assay potency score (higher = more potent),MIER1,-0.957
TTCTTGTAGGAGAAGCCCCCAA,sensor-assay potency score (higher = more potent),MIOX,-0.777
TTCAGTTCAACAGGTTCCCCTG,sensor-assay potency score (higher = more potent),MIP,-0.987
TGCATGAGCTTGTAGGTGGTGA,sensor-assay potency score (higher = more potent),MIOX,-0.613
TATAATCTTCATCTTCTTCAGA,sensor-assay potency score (higher = more potent),MIER1,-0.137
TAATGTTCTGTAGTTTTCTGGA,sensor-assay potency score (higher = more potent),MIS12,-0.154
TTTTCTAAGAGCACTTCTCTTT,sensor-assay potency score (higher = more potent),MMADHC,-0.6
TGAGGTGACAATCAAAACCTAT,sensor-assay potency score (higher = more potent),MMADHC,-0.635
AATATTAGTACCATCTGCCCAG,sensor-assay potency score (higher = more potent),MOBKL1B,0.0511
TATGTGATAACAACAAGAGTGG,sensor-assay potency score (higher = more potent),MOBKL1B,-0.235
AAGAACTCCAACCCCAGTCGGG,sensor-assay potency score (higher = more potent),MPG,-0.896
TTTCTCATCTCTGTGAATCTTG,sensor-assay potency score (higher = more potent),MRC1L1,0.274
TAAAGCTACACAATCATTCCGT,sensor-assay potency score (higher = more potent),MRC1L1,0.804
TTCTTATAGACATGGATGCAGC,sensor-assay potency score (higher = more potent),MRPL14,-1.01
TTTAGGAACATATCCTGGTAGA,sensor-assay potency score (higher = more potent),MRPL21,-0.392
TAGACATGTTCTCCTCTGCTGG,sensor-assay potency score (higher = more potent),MRPL30,-0.684
TATCCTGGTAGATATGAAGTGC,sensor-assay potency score (higher = more potent),MRPL21,-0.473
TTCAATTTTGCATTCACTGAAG,sensor-assay potency score (higher = more potent),MRPL30,-0.704
TTGCCCACTCCATTCTTCTTAT,sensor-assay potency score (higher = more potent),MRPL14,-0.852
TTTGTGACGAATCCAATCTGTA,sensor-assay potency score (higher = more potent),MRPL30,-0.546
TCATCTTCTGAATCGCACTCAG,sensor-assay potency score (higher = more potent),MRPL14,-0.0883
TACCTGTTGTGAACAACCTCTT,sensor-assay potency score (higher = more potent),MRPS18C,0.47
TTGAAGTTTTTCCTTTTCCTGA,sensor-assay potency score (higher = more potent),MRPL21,-0.489
TTTCTTCCCACAAAGACCTGTA,sensor-assay potency score (higher = more potent),MRPS18C,0.204
TTGAGCTCTCTTAATTGCTTTT,sensor-assay potency score (higher = more potent),MRPS18C,-1.05
TTCTACTCGAACAAGATCCTTT,sensor-assay potency score (higher = more potent),MRPL21,0.318
TTTTAGGAACATATCCTGGTAG,sensor-assay potency score (higher = more potent),MRPL21,0.0621
ATTCTTCTTATAGACATGGATG,sensor-assay potency score (higher = more potent),MRPL14,-1.46
TTTCTTTCTGTTTCTTCCCACA,sensor-assay potency score (higher = more potent),MRPS18C,-1.1
TTCTTCTTGAAGTTTTTCCTTT,sensor-assay potency score (higher = more potent),MRPL21,-0.465
TCGAACAAGATCCTTTCCGAGG,sensor-assay potency score (higher = more potent),MRPL21,-1.49
TGAATCGCACTCAGACTCCCAG,sensor-assay potency score (higher = more potent),MRPL14,-0.455
TTTTTCTAATCCAAGCATCTTT,sensor-assay potency score (higher = more potent),MRPL30,-0.539
TTAAATAAAAACAATTTGCATT,sensor-assay potency score (higher = more potent),MRPL30,-0.896
TCACAGTCTGTAGTCTGCCTGG,sensor-assay potency score (higher = more potent),MRPL30,-0.534
ATACCTGTTGTGAACAACCTCT,sensor-assay potency score (higher = more potent),MRPS18C,-0.0858
TACCAAGTGTGTCAACTTCTTC,sensor-assay potency score (higher = more potent),MRPS18C,-0.886
TTATCCGGAGGACAGTCTGCGG,sensor-assay potency score (higher = more potent),MRPL21,-1.53
TGTGATTTCTTTCTGTTTCTTC,sensor-assay potency score (higher = more potent),MRPS18C,0.701
TTCATTTCCAATTAAGATCAGG,sensor-assay potency score (higher = more potent),MRPL21,-0.523
ATTTCTTTCTGTTTCTTCCCAC,sensor-assay potency score (higher = more potent),MRPS18C,0.584
TCTGTGAATTGAACCTTCGAGA,sensor-assay potency score (higher = more potent),MRPL21,-0.658
TGCTTTTGTGATTTCTTTCTGT,sensor-assay potency score (higher = more potent),MRPS18C,0.125
TTTGTCACAGTCTGTAGTCTGC,sensor-assay potency score (higher = more potent),MRPL30,-0.242
TTGTGAACAACCTCTTCTCCAA,sensor-assay potency score (higher = more potent),MRPS18C,-0.0976
TATTCTGGTAACAATATGCAGT,sensor-assay potency score (higher = more potent),MRPL30,-0.632
AATTGAACCTTCGAGAAGCAGA,sensor-assay potency score (higher = more potent),MRPL21,-0.954
TTTGAGCTCTCTTAATTGCTTT,sensor-assay potency score (higher = more potent),MRPS18C,-0.321
TATCCGGAGGACAGTCTGCGGG,sensor-assay potency score (higher = more potent),MRPL21,-1.15
TAGTATCTGGTCGCCCACCTTG,sensor-assay potency score (higher = more potent),MRPL14,-1.26
TAGGGTCCTTGAGATATGCAGG,sensor-assay potency score (higher = more potent),MRPS18C,-0.899
TATTCTTGTGAACTTGAGGGGT,sensor-assay potency score (higher = more potent),MRPL30,0.0626
ATTCTTGTGAACTTGAGGGGTA,sensor-assay potency score (higher = more potent),MRPL30,-0.0278
TTACACTTTGAGGTGTTCGAAC,sensor-assay potency score (higher = more potent),MTDH,-0.892
TTTGGCTTTATGTCCATCCTGT,sensor-assay potency score (higher = more potent),MTF2,0.854
TATCGCACCCACGTGTCCCGGT,sensor-assay potency score (higher = more potent),MTFP1,-0.561
TTGCTTACTAATCTGTAGGCAA,sensor-assay potency score (higher = more potent),MTDH,-0.352
TTCTCCTTCTAAGTGTTGCATA,sensor-assay potency score (higher = more potent),MTG1,-0.79
TGTCTCTAAGCTTCTGTCCAGC,sensor-assay potency score (higher = more potent),MTFP1,-0.761
TTTTGGACATCACAGCTCTGGT,sensor-assay potency score (higher = more potent),MTG1,-1.25
TTATAGCTTTAACTCCTTCTGA,sensor-assay potency score (higher = more potent),MTG1,-0.275
TTGGACATCACAGCTCTGGTGA,sensor-assay potency score (higher = more potent),MTG1,-0.544
TTGTCTCTAAGCTTCTGTCCAG,sensor-assay potency score (higher = more potent),MTFP1,-0.49
TTGGACACCAGGGAGCCAGGTG,sensor-assay potency score (higher = more potent),MTFP1,-0.945
TCCACCGACCTCTCCAGCCTTC,sensor-assay potency score (higher = more potent),MTFP1,-1.18
TATTCTGGTCCAGAACTGCAGA,sensor-assay potency score (higher = more potent),MTF2,-0.798
ATCAGTTCAGTGACCATCGGGA,sensor-assay potency score (higher = more potent),MTG1,-0.492
TTTTGCTTGGTATTTGACTTGG,sensor-assay potency score (higher = more potent),MTDH,-0.198
TTTCCCTTTCCTGAGGTGCTGC,sensor-assay potency score (higher = more potent),MTG1,-0.722
TAGTTGAATCCAATGAACCAGA,sensor-assay potency score (higher = more potent),MTDH,-0.602
TTTGCAGCACTGTAGCATCTTC,sensor-assay potency score (higher = more potent),MTF2,-0.454
